The full list was thinned out, with hits kept by preference.
NRP1-CendR mod = modulators of CendR peptide binding to NRP-1, primary screen, biochemical, fluorescence polarization, uHTS; inhibition, % at 25 µM; AID 602438, 2012; FAM-RPARPAR peptide binding to NRP-1; 360,000 compounds, 0.85% hits;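 active = inhibition or corrected inhibition above about 18%, plus a signal ratio from 0.5 to 1.5, limit read from the data, passing the limit was not always enough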
ERp5 block = inhibitors of ERp5-driven insulin aggregation, primary screen, biochemical, turbidity, absorbance 650 nm, single point. 90 min. inhibition, % at 9.99 µM. 350,000 compounds, 0.05% hits. AID 651711, 2012;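 active = mean replicate inhibition above about 25%, with every replicate also reaching it, limit read from the data, passing the limit was not always enough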
PglD DTNB = C. jejuni PglD acetyltransferase inhibitors, primary screen, biochemical, DTNB colorimetric, single point | AID 602405, 2012 | inhibition, % at 12.5 µM | purified PglD enzyme, DTNB colorimetric CoA detection | UDP-N-acetylbacillosamine N-acetyltransferase PglD (Campylobacter jejuni) | 360,000 compounds, 0.098% hits; in the data active = inhibition above about 16%, passing the limit was not always enough
ARNT-TACC3 inh = disruptors of ARNT/TACC3 protein interaction, primary screen, biochemical, AlphaScreen, single concentration. Transforming acidic coiled-coil-containing protein 3 (Homo sapiens), Q9Y6A5. inhibition, % at 9.99 µM. AlphaScreen His-ARNT PAS-B/GST-TACC3 binding, luminescence; TACC3 fragment carries E629A point mutation. 390,000 compounds, 0.66% hits;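 active = mean inhibition of replicates at least 50% and at least half of replicates each reaching 50%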;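 note: 0% = complete ARNT plus TACC3 wells and 100% = ARNT alone without TACC3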
PDI inh = inhibitors of human PDI, primary screen, biochemical, turbidity, single point, plate reader; Protein disulfide-isomerase (Homo sapiens), P07237; PDI insulin aggregation turbidity, A650, 90 min; inhibition, % at 10 µM; 350,000 compounds, 0.052% hits; AID 588391, 2011;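 active = mean inhibition across replicates of 30% or more, whatever share of single replicates reach that level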
ALR inh = inhibitors of human ALR sulfhydryl oxidase, primary screen, biochemical, H2O2 detection, HRP-luminol luminescence, single point. inhibition, % (test concentration not listed). 290,000 compounds, 3.8% hits. AID 485317, 2010. FAD-linked sulfhydryl oxidase ALR (Homo sapiens), P55789. purified ALR, DTT oxidation;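 active = mean replicate inhibition above about 79%, with every replicate also reaching it, limit read from the data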
An asterisk follows results filed as active; / = not tested or not shown.

SMILES	NRP1-CendR mod	ERp5 block	PglD DTNB	ARNT-TACC3 inh	PDI inh	ALR inh
O=C(O)CC/C(=C\c1cc([N+](=O)[O-])ccc1Cl)c1nc2ccccc2s1	-28	/	/	27	2	96*
COc1ccc(NC(=O)COC(=O)c2ccc3ccccc3n2)cc1OC	16	3	-4	-11	4	-3
CCc1ccccc1NC(=O)CSc1nc(C)c(C)o1	17	2	2	-4	2	99*
Nc1nc(SCC(=O)c2cccc([N+](=O)[O-])c2)n[nH]1	-3	4	/	/	5	83*
Cc1cccc(C(=O)Nc2nnc(C3=COCCO3)o2)c1	-26	0	/	55*	-2	2
Nc1cc(=O)n(Cc2ccccc2)c(=O)n1-c1ccc(F)cc1	-4	-2	/	0	0	0
COc1ccc(C2c3[nH]c4ccccc4c3C[C@H]3C(=O)N(CCCO)CC(=O)N23)c(OC)c1 (some centres undefined)	5	2	1	2	0	99*
OCCN1CCN(C(=S)c2ccc(Cl)c(Cl)c2)CC1	10	/	-2	66*	-4	/
Oc1ccc(C=NNC(=S)Nc2ccc(F)cc2)c(O)c1	-10	0	-1	65*	-12	/
CCN(CC)C(=S)SSC(=S)N(CC)CC	-10	-4	-4	32	-3	97*
O=C(c1cccc(S(=O)(=O)N2CCc3ccccc3C2)c1)N1CCN(c2ccc(O)cc2)CC1	1	2	/	9	-6	95*
Cc1ccc(N2C(=O)C3C(C2=O)N2CCCN2C3c2ccccc2)cc1C (centres undefined)	-6	9	/	0	2	-3
Cc1nc([N+](=O)[O-])c(Sc2nc3ccccc3[nH]2)n1Cc1ccccc1	12	0	-3	0	-1	42
CCN1CCN(c2cc(C)c3cc(NC(=O)c4ccc5c(c4)OCO5)ccc3n2)CC1	0	-3	5	-18	2	84*
NS(=O)(=O)c1ccc(NC(=S)NC2CCCC2)cc1	9	/	0	-4	-14	8
Cc1ccc(-c2nc(CS(=O)CC(=O)NC3CC3)c(C)o2)cc1 (centres undefined)	-10	3	-2	-6	-3	99*
Cc1ccc(S(=O)(=O)N[C@@H]2C=C[C@H](CC(=O)O)O[C@H]2CO)cc1	/	7	3	-9	/	/
Cc1nn(-c2ccccc2)c(C)c1/C=N/n1cnnc1	8	1	/	-11	5	/
Cc1cc2n(n1)C(c1sccc1C)Nc1c(C)cccc1-2 (centres undefined)	3	/	4	-2	-7	11
CN=c1scc(C)n1/N=C/c1cc(Br)c(O)c(OC)c1	-6	0	-3	21	-3	99*
C[C@@H]1CN([C@@H](C)CO)C(=O)c2cc(NC(=O)C3CCCCC3)ccc2O[C@H]1CN(C)C(=O)Nc1cccc2ccccc12	/	8	0	8	/	/
O=C(NNC(=O)c1cccc([N+](=O)[O-])c1)c1ccncc1	7	4	/	3	-8	3
CN(Cc1ccc(N(C)C)cc1)C(=O)c1cc2ccccc2o1	8	-4	1	13	1	76*
Cc1ccn2c(NC3CCCC3)c(-c3ccsc3)nc2c1	-1	-4	4	4	8	89*
CCOC(=O)c1[nH]c2ccccc2c1NC(=O)CC	-4	1	-4	-1	-12	/
CCC(=O)Nc1cc(C(=O)OCC(=O)c2ccc(Cl)cc2Cl)ccc1C	8	/	-1	-11	-3	-1
CCc1ccc(-c2nc(CS(=O)CC(=O)O)c(C)o2)cc1 (centres undefined)	7	9	0	-12	1	99*

High-throughput results from PubChem BioAssay.
